Here are results for 42 compounds from the antibiotic and cytotoxicity screens of Wong et al. (2023).

About 3,300 (8.5%) of roughly 39,000 compounds were called active. What follows is part of a selection rich in actives, with near analogues and random picks from the rest.

The test system of the test is HepG2. Put plainly: cytotoxicity call (relative viability < 0.9). Particulars: 10 µM.
Consider `CC(C)NC(=O)Nc1ccc2c(c1)C(=O)N([C@H](C)CO)C[C@H](C)[C@@H](CN(C)Cc1ccc(C(=O)O)cc1)O2`, for which the cytotoxicity call was “inactive”.
Regarding `C[C@@H]1CCCCO[C@@H](CN(C)Cc2ccc(Cl)c(Cl)c2)[C@@H](C)CN([C@H](C)CO)C(=O)c2cc(NS(C)(=O)=O)ccc2O1`, the cytotoxicity call was “inactive”.
Turning to `COCC#Cc1ccc([C@@H]2[C@H](CO)N3C(=O)CN(C(=O)c4ccncc4)C[C@@H]23)cc1`, the cytotoxicity call was “inactive”.
Turning to `Cn1cnnc1Sc1c([N+](=O)[O-])ncn1C`, the cytotoxicity call was “inactive”.
In the case of `C[C@@H]1CN([C@H](C)CO)C(=O)c2cc(NS(=O)(=O)c3ccccc3)ccc2O[C@@H](C)CCCCO[C@H]1CN(C)Cc1ccc(C(F)(F)F)cc1`, the cytotoxicity call was “active”.
Regarding `C[C@@H]1CN([C@@H](C)CO)C(=O)c2cccc(NC(=O)Nc3ccc(C(F)(F)F)cc3)c2O[C@H]1CN(C)C(=O)Nc1ccc2c(c1)OCO2`, the cytotoxicity call is “inactive”.
With `Cc1ccc(S(=O)(=O)N(C)C[C@@H]2OCCCC[C@@H](C)Oc3ccc(NC(=O)Nc4ccc(F)cc4)cc3C(=O)N([C@H](C)CO)C[C@@H]2C)cc1`, the cytotoxicity call was “inactive”.
As for `COC(=O)[C@@H](N)Cc1ccc(O)c(O)c1`, the cytotoxicity call was “inactive”.
Consider `COc1cc(CN2CCC(C(=O)N[C@@H](c3ccc(F)cc3)c3ccc4ccccc4n3)CC2)cc(OC)c1`, for which the cytotoxicity call was “active”.
Take `CCn1c(=S)[nH]c2ccccc21`: the cytotoxicity call was “inactive”.
Under `C[C@H]1CN([C@@H](C)CO)C(=O)c2cccc(NS(=O)(=O)c3cn(C)cn3)c2O[C@H]1CN(C)C(=O)NC1CCCCC1` stands “inactive”; under `Cc1noc(C)c1NC(=O)Nc1ccc2c(c1)C(=O)N([C@@H](C)CO)C[C@H](C)[C@@H](CN(C)Cc1ccc(C(F)(F)F)cc1)OCCCC[C@H](C)O2`, “inactive”.
In the case of `C[C@H](CO)N1C[C@H](C)[C@@H](CN(C)Cc2ccc(C(F)(F)F)cc2)Oc2c(NC(=O)Nc3ccc(C(F)(F)F)cc3)cccc2C1=O`, the cytotoxicity call was “inactive”.
In the case of `C=CCN(Cc1ccccc1)C(=O)[C@@H]1N(c2c(Cl)cccc2CO)C(=O)[C@@H]2[C@H](C(=O)O)[C@@H]3C=C[C@@]21O3`, the cytotoxicity call was “inactive”.
With `CCS(=O)(=O)N1Cc2cc(C(=O)NCCOC)nc(-c3cccc(-c4ccncc4)c3)c2[C@H]1CCO` the entry was “inactive”; with `C[C@@H]1CCCCO[C@@H](CN(C)Cc2ccccc2)[C@H](C)CN([C@@H](C)CO)C(=O)c2cc(NS(=O)(=O)c3ccc(Cl)cc3)ccc2O1`, “inactive”.
On to `COc1cccc(S(=O)(=O)Nc2ccc3c(c2)[C@@H]2C[C@@H](CC(=O)NCC(F)(F)F)O[C@@H](CO)[C@@H]2O3)c1`, for which the cytotoxicity call is “inactive”.
As for `Cc1cccc(C)c1NC(=O)c1ccccc1C(=O)O`, the cytotoxicity call was “active”.
`C[C@@H]1CN([C@@H](C)CO)C(=O)Cc2cc(NC(=O)Nc3ccc(C(F)(F)F)cc3)ccc2O[C@@H]1CN(C)CC1CCCCC1`: the cytotoxicity call was “active”.
Under `C[C@H]1CN([C@@H](C)CO)C(=O)Cc2cc(NC(=O)c3ccncc3)ccc2O[C@H]1CN(C)Cc1ccncc1` stands “inactive”; under `COc1ccc(C#Cc2cnc3c(c2)C(=O)N([C@H](C)CO)C[C@H](C)[C@@H](CN(C)C(=O)CN(C)C)O3)cc1`, “inactive”.
`COc1ccc(NC(=O)N(C)C[C@H]2OCCCC[C@H](C)Oc3ccc(NC(=O)C4CCCCC4)cc3C(=O)N([C@@H](C)CO)C[C@@H]2C)cc1`: the cytotoxicity call was “inactive”.
As to `COc1ccc(S(=O)(=O)N(C)C[C@@H]2Oc3cc(-c4ccccc4OC)ccc3S(=O)(=O)N([C@H](C)CO)C[C@H]2C)cc1`, the cytotoxicity call was “inactive”.
In the case of `C[C@@H]1CCCCO[C@H](CN(C)S(=O)(=O)c2ccccc2)[C@@H](C)CN([C@@H](C)CO)C(=O)c2cc(NS(=O)(=O)c3cn(C)cn3)ccc2O1`, the cytotoxicity call was “inactive”.
For `C[C@@H]1CN([C@H](C)CO)C(=O)c2ccccc2-c2ccccc2CO[C@H]1CN(C)C(=O)c1cc(Cl)cc(Cl)c1`, the cytotoxicity call is “inactive”.
Consider `COc1ccc(S(=O)(=O)Nc2ccc3c(c2)CC(=O)N([C@@H](C)CO)C[C@@H](C)[C@@H](CN(C)S(=O)(=O)c2ccccc2)O3)cc1`, for which the cytotoxicity call is “inactive”.
With `Clc1nccc2ccccc12` the entry was “inactive”; with `C[C@@H]1CN([C@H](C)CO)C(=O)c2cc(NC(=O)Nc3ccc(C(F)(F)F)cc3)ccc2O[C@H]1CN(C)Cc1ccc(Cl)c(Cl)c1`, “active”; with `C[C@H]1CCCCO[C@@H](CN(C)Cc2ccc(C(F)(F)F)cc2)[C@@H](C)CN([C@@H](C)CO)C(=O)c2cc(NC(=O)Nc3ccc(C(F)(F)F)cc3)ccc2O1`, “active”.
With `C[C@@H]1CN([C@H](C)CO)C(=O)Cc2cc(NS(=O)(=O)c3ccc(F)cc3)ccc2O[C@@H]1CN(C)Cc1ccc(Cl)c(Cl)c1` the entry was “active”; with `C[C@@H]1CCCCO[C@H](CN(C)CC2CCCCC2)[C@H](C)CN([C@H](C)CO)C(=O)c2cc(NC(=O)c3ccncc3)ccc2O1`, “inactive”.
With `CC(=O)N1[C@@H]2Cn3c(ccc(-c4ccccc4)c3=O)[C@H]1[C@@H](C(=O)N1CCN(C)CC1)[C@@H]2CO` the entry was “inactive”; with `C[C@@H]1CN([C@H](C)CO)C(=O)c2cc(NC(=O)Nc3ccc(C(F)(F)F)cc3)ccc2O[C@H]1CN(C)S(=O)(=O)c1ccc(Cl)cc1`, “active”; with `C[C@@H]1CN([C@@H](C)CO)C(=O)c2cccc(NS(=O)(=O)c3ccc(Cl)cc3)c2O[C@@H]1CN(C)Cc1ccc(Oc2ccccc2)cc1`, “inactive”.
Turning to `C[C@H]1CN([C@@H](C)CO)C(=O)Cc2cc(NC(=O)C3CC3)ccc2O[C@@H]1CN(C)S(=O)(=O)c1ccccc1`, the cytotoxicity call was “inactive”.
For the compound `C[C@@H]1CN([C@H](C)CO)C(=O)c2cc(NC(=O)Nc3ccc4c(c3)OCO4)ccc2O[C@@H]1CN(C)Cc1ccc(C(F)(F)F)cc1`, the cytotoxicity call is “active”.
As to `C[C@@H]1CN([C@H](C)CO)C(=O)c2cc(NC(=O)CCCCCC(=O)Nc3ccccc3N)ccc2O[C@H]1CN(C)C(=O)Nc1ccc(C(F)(F)F)cc1`, the cytotoxicity call was “inactive”.
`C[C@H]1CN([C@@H](C)CO)C(=O)CCCn2nncc2CO[C@H]1CN(C)C(=O)Nc1ccccc1C(F)(F)F`: the cytotoxicity call is “active”.
With `COc1ccc(NC(=O)Nc2ccc3c(c2)C(=O)N([C@@H](C)CO)C[C@@H](C)[C@H](CN(C)Cc2ccc4c(c2)OCO4)OCCCC[C@@H](C)O3)cc1`, the cytotoxicity call was “inactive”.
Consider `C[C@@H]1CCCCO[C@H](CN(C)S(=O)(=O)c2ccc(F)cc2)[C@H](C)CN([C@@H](C)CO)C(=O)c2cc(NC(=O)c3ccccc3)ccc2O1`, for which the cytotoxicity call was “inactive”.
Consider `C[C@H](CO)N1C[C@H](C)[C@H](CN(C)S(=O)(=O)c2cn(C)cn2)Oc2ccc(NS(=O)(=O)c3cn(C)cn3)cc2CC1=O`, for which the cytotoxicity call is “inactive”.
Turning to `O=C(C[C@H]1CC[C@@H]2[C@H](COC[C@@H](O)CN2S(=O)(=O)c2ccccc2)O1)NCCN1CCCCC1`, the cytotoxicity call is “inactive”.
